{"source": "PubChem BioAssay (NCATS)", "note": "Inconclusive results are not listed. A number with no mark means an inactive call. Active and inactive are the calls of the source. Calls follow the shape of the dose curve; as a rule, active = well fitted curve in the direction sought with a large enough effect; inconclusive = small, poorly fitted or top-dose-only effect, or another doubt; inactive = no such curve, though single readings can be large; an effect the other way counts as inactive or inconclusive."}
{"molecular_target": "Voltage-gated inwardly rectifying potassium channel KCNH2 (Homo sapiens) (UniProt Q12809)", "sequence (Q12809 whole entry, looked up)": "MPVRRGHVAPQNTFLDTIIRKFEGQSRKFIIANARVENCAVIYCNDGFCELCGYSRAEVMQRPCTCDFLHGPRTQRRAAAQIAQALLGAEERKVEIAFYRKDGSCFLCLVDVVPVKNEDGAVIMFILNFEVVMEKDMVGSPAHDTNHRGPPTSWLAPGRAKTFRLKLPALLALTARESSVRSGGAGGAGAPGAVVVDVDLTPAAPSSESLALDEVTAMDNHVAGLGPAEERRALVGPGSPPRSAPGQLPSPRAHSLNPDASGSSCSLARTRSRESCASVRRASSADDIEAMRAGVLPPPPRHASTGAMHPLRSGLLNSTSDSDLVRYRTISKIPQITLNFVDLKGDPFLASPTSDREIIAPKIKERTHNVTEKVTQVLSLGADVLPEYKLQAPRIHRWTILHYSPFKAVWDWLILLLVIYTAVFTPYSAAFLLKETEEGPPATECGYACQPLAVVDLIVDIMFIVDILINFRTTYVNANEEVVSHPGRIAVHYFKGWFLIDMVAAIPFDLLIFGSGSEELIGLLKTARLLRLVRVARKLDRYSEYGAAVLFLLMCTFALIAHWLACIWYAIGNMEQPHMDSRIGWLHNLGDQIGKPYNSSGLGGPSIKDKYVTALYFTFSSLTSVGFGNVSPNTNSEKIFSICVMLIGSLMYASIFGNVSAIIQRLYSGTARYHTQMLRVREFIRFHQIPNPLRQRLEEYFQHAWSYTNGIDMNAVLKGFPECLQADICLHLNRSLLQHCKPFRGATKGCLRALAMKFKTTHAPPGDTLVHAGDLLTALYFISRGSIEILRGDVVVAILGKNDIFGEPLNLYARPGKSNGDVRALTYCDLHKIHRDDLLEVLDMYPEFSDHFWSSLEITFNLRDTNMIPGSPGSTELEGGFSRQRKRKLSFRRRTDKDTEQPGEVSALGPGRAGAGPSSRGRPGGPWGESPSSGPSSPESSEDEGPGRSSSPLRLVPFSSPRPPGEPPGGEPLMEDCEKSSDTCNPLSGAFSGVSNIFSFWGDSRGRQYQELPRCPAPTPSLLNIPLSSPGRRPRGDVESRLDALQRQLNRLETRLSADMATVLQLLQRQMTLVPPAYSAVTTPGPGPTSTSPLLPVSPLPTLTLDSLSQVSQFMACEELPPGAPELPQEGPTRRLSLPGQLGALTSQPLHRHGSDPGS", "assay": "qHTS Assay for Small Molecule Inhibitors of the Human hERG Channel Activity (AID 588834);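 also: top concentration of the series differs between compounds; % is scaled to controls: 0 for no effect and ±100 for the full control effect; lower thallium flux fluorescence means stronger hERG block; nearly all actives have a fitted effect of over 50% in size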", "conditions": "U2OS BacMam hERG, FluxOR thallium flux fluorescence; series mostly up to 46.1 µM; activity change, negative = inhibition: at the top concentration", "how_it_was_run": "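U2OS cells BacMam-transduced with hERG, 2000 cells/well, compound ~10 min at 37 °C before stimulation buffer. FluxOR thallium flux fluorescence read kinetically on FDSS; decrease indicates block; AC50 from Hill fits.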"}
{"smiles": "c1ccc2c(c1)CCCC2C1=NCCN1", "note": "(centres undefined)", "Potency": "inactive"}
{"smiles": "CC(C)(C)NCC(O)c1cc(O)cc(O)c1", "note": "(centres undefined)", "Potency": "inactive"}
{"smiles": "Cc1cccc(C)c1NC(=O)C(C)N", "note": "(centres undefined)", "activity change, negative = inhibition": "0.469% [at 20.6 µM]"}
{"smiles": "CC(C)NCC(O)c1cc(O)cc(O)c1", "note": "(centres undefined)", "Potency": "inactive"}
{"smiles": "N[C@@H](COP(=O)(O)O)C(=O)O", "Potency": "inactive"}
{"smiles": "C[C@]12CC[C@@H]3c4ccc(O)cc4C[C@@H](CCCCCCCCCS(=O)CCCC(F)(F)C(F)(F)F)[C@H]3[C@@H]1CC[C@@H]2O", "note": "(some centres undefined)", "activity change, negative = inhibition": "-11%"}
{"smiles": "CCc1c(C)[nH]c2c1C(=O)C(CN1CCOCC1)CC2", "note": "(centres undefined)", "Potency": "inactive"}
{"smiles": "CN(C)[C@@H]1C(=O)C(C(N)=O)=C(O)[C@@]2(O)C(=O)C3=C(O)c4c(O)ccc(Cl)c4[C@@H](O)[C@H]3C[C@@H]12", "activity change, negative = inhibition": "17.2%"}
{"smiles": "CO[C@@]1(NC(=O)CSCC#N)C(=O)N2C(C(=O)O)=C(CSc3nnnn3C)CS[C@@H]21", "Potency": "inactive"}
{"smiles": "CCCN(CCC)C(=O)C(CCC(=O)O)NC(=O)c1ccccc1", "note": "(centres undefined)", "Potency": "inactive"}
{"molecular_target": "Luciferin 4-monooxygenase (Photinus pyralis) (UniProt P08659)", "sequence (P08659 whole entry, looked up)": "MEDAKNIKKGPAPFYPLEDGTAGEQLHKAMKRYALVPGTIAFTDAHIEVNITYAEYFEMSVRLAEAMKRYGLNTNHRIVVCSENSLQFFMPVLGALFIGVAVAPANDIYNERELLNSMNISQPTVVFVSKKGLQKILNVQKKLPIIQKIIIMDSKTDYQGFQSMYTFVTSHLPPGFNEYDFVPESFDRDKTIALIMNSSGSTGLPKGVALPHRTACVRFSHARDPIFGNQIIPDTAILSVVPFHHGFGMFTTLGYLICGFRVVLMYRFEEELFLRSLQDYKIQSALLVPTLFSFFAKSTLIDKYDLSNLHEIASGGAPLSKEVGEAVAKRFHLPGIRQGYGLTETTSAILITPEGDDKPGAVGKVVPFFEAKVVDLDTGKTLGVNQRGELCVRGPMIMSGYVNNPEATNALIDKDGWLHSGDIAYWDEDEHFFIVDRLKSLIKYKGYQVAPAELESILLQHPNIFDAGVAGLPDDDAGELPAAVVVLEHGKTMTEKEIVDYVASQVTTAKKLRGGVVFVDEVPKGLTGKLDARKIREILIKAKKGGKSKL", "assay": "Biochemical firefly luciferase enzyme assay for NPC (AID 624030);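 also: purified P. pyralis luciferase at 10 nM with luciferin and ATP substrate; 0% = DMSO and -100% = full luciferase inhibition by PTC124 control; nearly all actives have a fitted effect of over 70% in size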", "conditions": "purified P. pyralis luciferase, luminescence, 5 min; series mostly up to 58.6 µM; activity change, negative = inhibition: at the top concentration", "how_it_was_run": "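Purified P. pyralis luciferase at 10 nM in 50 mM Tris Acetate (final), luminescence read within 5 minutes of enzyme addition to compounds. Activity normalised to PTC124 versus DMSO; concentration-response curves classed by r2, magnitude and activity.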"}
{"smiles": "NC(=O)c1cn(Cc2c(F)cccc2F)nn1", "activity change, negative = inhibition": "0.547%"}
{"smiles": "CCCN(CCC)CCc1cccc2c1CC(=O)N2", "activity change, negative = inhibition": "-0.296%"}
{"smiles": "COCC(=O)O[C@]1(CCN(C)CCCc2nc3ccccc3[nH]2)CCc2cc(F)ccc2[C@@H]1C(C)C", "activity change, negative = inhibition": "8.04%"}
{"smiles": "c1cc(CN2CCCCC2)cc(OCCCNc2nc3ccccc3s2)c1", "activity change, negative = inhibition": "-1.98%"}
{"smiles": "CN(C)CCOC(=O)COc1ccc(Cl)cc1", "activity change, negative = inhibition": "1.17% [at 24.9 µM]"}
{"smiles": "C[N+](C)(C)CCOC(=O)CCC(=O)OCC[N+](C)(C)C", "activity change, negative = inhibition": "0.869%"}
{"smiles": "OCCN1CCN(CCCN2c3ccccc3C=Cc3ccccc32)CC1", "Potency": "inactive"}
{"smiles": "Cc1nc2ccccn2c(=O)c1CCN1CCC(C(=O)c2ccc(F)cc2)CC1", "activity change, negative = inhibition": "2.98%"}
{"smiles": "CC(C)(C)c1ccc(C(=O)CCCN2CCC(OC(c3ccccc3)c3ccccc3)CC2)cc1", "activity change, negative = inhibition": "4.67%"}
{"smiles": "O=C(O)CN(CCOCCOCCN(CC(=O)O)CC(=O)O)CC(=O)O", "activity change, negative = inhibition": "-1.75%"}
{"smiles": "CCN(CC)CCNC(=O)c1ccc(NC(C)=O)cc1", "activity change, negative = inhibition": "1.4%"}
{"smiles": "CCCCCCCC/C=C\\CCCCCCCC(=O)NCc1ccc(O)c(OC)c1", "activity change, negative = inhibition": "-5.67%"}
{"smiles": "COCCOC(=O)C1=C(C)NC(C)=C(C(=O)OC(C)C)C1c1cccc([N+](=O)[O-])c1", "note": "(centres undefined)", "activity change, negative = inhibition": "-11.6%"}
{"smiles": "CC(=O)OCC1=C(C(=O)O)N2C(=O)[C@@H](NC(=O)Cc3cccs3)[C@H]2SC1", "activity change, negative = inhibition": "-1.75%"}
{"smiles": "NC(N)=N/N=C/c1c(Cl)cccc1Cl", "activity change, negative = inhibition": "5.2%"}
{"smiles": "Cc1ccc(=O)n(-c2ccccc2)c1", "activity change, negative = inhibition": "0.601%"}
{"smiles": "CCN(CC)CC(=O)Nc1c(C)cccc1C", "activity change, negative = inhibition": "1.86%"}
{"smiles": "NC1=NCC2c3ccccc3Cc3ccccc3N12", "note": "(centres undefined)", "activity change, negative = inhibition": "4.32%"}
{"smiles": "O=C(CCNNC(=O)c1ccncc1)NCc1ccccc1", "activity change, negative = inhibition": "-0.263%"}
{"smiles": "COc1ccc([C@@H]2Sc3ccccc3N(CCN(C)C)C(=O)[C@@H]2OC(C)=O)cc1", "activity change, negative = inhibition": "0.827%"}
{"smiles": "CNCCC(Oc1ccccc1OC)c1ccccc1", "note": "(centres undefined)", "activity change, negative = inhibition": "2.31%"}
{"smiles": "COc1cc2c(cc1OC)-c1cc(=Nc3c(C)cc(C)cc3C)n(C)c(=O)n1CC2", "activity change, negative = inhibition": "-4.01%"}
{"smiles": "CN1CCN(CC(=O)N2c3ccccc3C(=O)Nc3cccnc32)CC1", "activity change, negative = inhibition": "11%"}
{"smiles": "OC(CCN1CCCCC1)(c1ccccc1)C1CCCCC1", "note": "(centres undefined)", "activity change, negative = inhibition": "7.42%"}
{"smiles": "CCCN1C[C@H](CSC)C[C@@H]2c3cccc4[nH]cc(c34)C[C@H]21", "activity change, negative = inhibition": "5.9%"}
{"smiles": "CN(C)C(=O)Oc1cccc([N+](C)(C)C)c1", "activity change, negative = inhibition": "0.468%"}
{"tested_on": "not listed separately", "assay": "S16 Schwann cell viability assay (CellTiter-Glo assay) (AID 624031); also: nearly all actives have a fitted effect of over 70% in size; also: potency is read from the fitted curve at half-maximal effect;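 as to activity change, negative = cytotoxicity: cellular ATP luminescence as a viability measure; plate controls were DMSO-treated cells for no effect and cell-free wells for full effect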", "conditions": "S16 rat Schwann cells viability, 24 h; series mostly up to 57.5 µM; activity change, negative = cytotoxicity: at the top concentration", "how_it_was_run": "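Native S16 Schwann cells (rat), serum-containing medium, overnight attachment then 24 h drug exposure at 37 °C/5% CO2. CellTiter-Glo ATP signal; normalized to cell-free and vehicle wells.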"}
{"smiles": "NC(=O)c1cn(Cc2c(F)cccc2F)nn1", "activity change, negative = cytotoxicity": "2.74%"}
{"smiles": "CCCN(CCC)CCc1cccc2c1CC(=O)N2", "activity change, negative = cytotoxicity": "5.74%"}
{"smiles": "CN(C)CCOC(=O)COc1ccc(Cl)cc1", "activity change, negative = cytotoxicity": "7.89% [at 25.7 µM]"}
{"smiles": "C[N+](C)(C)CCOC(=O)CCC(=O)OCC[N+](C)(C)C", "activity change, negative = cytotoxicity": "1.38%"}
{"smiles": "OCCN1CCN(CCCN2c3ccccc3C=Cc3ccccc32)CC1", "Potency": "28.7 µM (active)"}
{"smiles": "Cc1nc2ccccn2c(=O)c1CCN1CCC(C(=O)c2ccc(F)cc2)CC1", "activity change, negative = cytotoxicity": "2.01%"}
{"smiles": "CC(C)(C)c1ccc(C(=O)CCCN2CCC(OC(c3ccccc3)c3ccccc3)CC2)cc1", "Potency": "20.3 µM (active)"}
{"smiles": "O=C(O)CN(CCOCCOCCN(CC(=O)O)CC(=O)O)CC(=O)O", "activity change, negative = cytotoxicity": "-2.99%"}
{"smiles": "CCN(CC)CCNC(=O)c1ccc(NC(C)=O)cc1", "activity change, negative = cytotoxicity": "2.38%"}
{"smiles": "CCCCCCCC/C=C\\CCCCCCCC(=O)NCc1ccc(O)c(OC)c1", "activity change, negative = cytotoxicity": "-27.5%"}
{"smiles": "COCCOC(=O)C1=C(C)NC(C)=C(C(=O)OC(C)C)C1c1cccc([N+](=O)[O-])c1", "note": "(centres undefined)", "activity change, negative = cytotoxicity": "3.89%"}
{"smiles": "CC(=O)OCC1=C(C(=O)O)N2C(=O)[C@@H](NC(=O)Cc3cccs3)[C@H]2SC1", "activity change, negative = cytotoxicity": "2.74%"}
{"smiles": "NC(N)=N/N=C/c1c(Cl)cccc1Cl", "activity change, negative = cytotoxicity": "-10.5%"}
{"smiles": "Cc1ccc(=O)n(-c2ccccc2)c1", "activity change, negative = cytotoxicity": "-0.0175%"}
{"smiles": "NC1=NCC2c3ccccc3Cc3ccccc3N12", "note": "(centres undefined)", "activity change, negative = cytotoxicity": "-13.7%"}
{"smiles": "O=C(CCNNC(=O)c1ccncc1)NCc1ccccc1", "activity change, negative = cytotoxicity": "-10.1%"}
{"smiles": "COc1ccc([C@@H]2Sc3ccccc3N(CCN(C)C)C(=O)[C@@H]2OC(C)=O)cc1", "activity change, negative = cytotoxicity": "0.964%"}
{"smiles": "CNCCC(Oc1ccccc1OC)c1ccccc1", "note": "(centres undefined)", "activity change, negative = cytotoxicity": "-3.18%"}
{"smiles": "COc1cc2c(cc1OC)-c1cc(=Nc3c(C)cc(C)cc3C)n(C)c(=O)n1CC2", "Potency": "32.2 µM (active)"}
{"smiles": "CN1CCN(CC(=O)N2c3ccccc3C(=O)Nc3cccnc32)CC1", "activity change, negative = cytotoxicity": "7.93%"}
{"smiles": "OC(CCN1CCCCC1)(c1ccccc1)C1CCCCC1", "note": "(centres undefined)", "activity change, negative = cytotoxicity": "-26.6%"}
{"smiles": "CCCN1C[C@H](CSC)C[C@@H]2c3cccc4[nH]cc(c34)C[C@H]21", "activity change, negative = cytotoxicity": "-15.7%"}
{"smiles": "CN(C)C(=O)Oc1cccc([N+](C)(C)C)c1", "activity change, negative = cytotoxicity": "12.8%"}
